ChEMBL document CHEMBL3988442, “University of Dundee, Small-Polar-MMV Screening Library” (2021)
For some of these results: Entries with a potency or affinity are not part of this list.

Tests used:
Parameters in all cases: scale not given: direction of the effect not stated beside the values
[1] = target: Protein translocase subunit SecA (Escherichia coli (strain K12)) (UniProt P10408); assay: Assay to Identify E. coli SecA ATPase Inhibitors; assay type: functional; conditions: 30 µM
[2] = target: T1, Ubiquitin-activating enzyme e1, putative (Leishmania donovani (strain BPK282A1)) (UniProt E9BSI1); assay: Leishmania donovani Ubiquitin Activating Enzyme (LdE1); assay type: functional; conditions: 30 µM
T1 sequence (whole entry): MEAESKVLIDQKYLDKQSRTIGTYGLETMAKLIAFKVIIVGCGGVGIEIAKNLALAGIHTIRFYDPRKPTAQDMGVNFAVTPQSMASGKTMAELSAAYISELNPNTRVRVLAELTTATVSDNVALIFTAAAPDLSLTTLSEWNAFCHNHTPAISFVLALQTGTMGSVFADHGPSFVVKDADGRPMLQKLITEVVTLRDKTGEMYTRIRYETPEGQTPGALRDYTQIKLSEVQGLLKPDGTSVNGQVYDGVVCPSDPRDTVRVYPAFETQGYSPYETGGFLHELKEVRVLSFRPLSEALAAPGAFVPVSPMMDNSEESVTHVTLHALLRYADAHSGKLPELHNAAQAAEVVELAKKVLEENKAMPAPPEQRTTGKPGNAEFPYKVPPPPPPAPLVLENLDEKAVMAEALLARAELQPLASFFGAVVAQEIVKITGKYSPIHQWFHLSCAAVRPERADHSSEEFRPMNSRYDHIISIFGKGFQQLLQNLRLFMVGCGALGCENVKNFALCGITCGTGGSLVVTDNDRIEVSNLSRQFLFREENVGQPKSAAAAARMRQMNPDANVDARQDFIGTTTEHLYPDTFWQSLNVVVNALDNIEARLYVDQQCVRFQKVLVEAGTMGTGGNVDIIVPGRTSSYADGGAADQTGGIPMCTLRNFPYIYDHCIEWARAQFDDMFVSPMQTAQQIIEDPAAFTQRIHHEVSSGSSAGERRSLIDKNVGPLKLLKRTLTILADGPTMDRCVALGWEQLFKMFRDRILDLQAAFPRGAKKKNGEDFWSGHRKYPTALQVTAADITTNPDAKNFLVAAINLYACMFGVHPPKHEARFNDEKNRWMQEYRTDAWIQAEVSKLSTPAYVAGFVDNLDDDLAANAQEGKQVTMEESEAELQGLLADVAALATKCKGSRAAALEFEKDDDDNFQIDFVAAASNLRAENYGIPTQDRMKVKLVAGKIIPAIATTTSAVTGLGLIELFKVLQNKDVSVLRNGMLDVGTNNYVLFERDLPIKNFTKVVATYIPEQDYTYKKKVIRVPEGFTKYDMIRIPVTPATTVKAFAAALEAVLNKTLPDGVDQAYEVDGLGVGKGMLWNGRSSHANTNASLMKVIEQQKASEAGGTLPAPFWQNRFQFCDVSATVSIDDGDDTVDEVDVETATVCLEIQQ

[3] = target: AMP-activated protein kinase, AMPK (Homo sapiens) (UniProt P54646+O43741+P54619+Q9UGJ0+Q9Y478+Q13131+Q9UGI9); assay: AMP-dependent Kinase enzyme assay. An in vitro enzyme assay that detects ADP turnover that is directly proportional to AMPK activity. This uses naive AMPK that is activated during the assay with MK-8722; assay type: functional; conditions: 30 µM
[4] = target: Sialic acid-binding Ig-like lectin 9 (Homo sapiens) (UniProt Q9Y336); assay: Hs-Siglec9 ALPHAscreen SOP 20170721; conditions: 10 µM
Sequence of Sialic acid-binding Ig-like lectin 9 (Homo sapiens) (Q9Y336 whole entry): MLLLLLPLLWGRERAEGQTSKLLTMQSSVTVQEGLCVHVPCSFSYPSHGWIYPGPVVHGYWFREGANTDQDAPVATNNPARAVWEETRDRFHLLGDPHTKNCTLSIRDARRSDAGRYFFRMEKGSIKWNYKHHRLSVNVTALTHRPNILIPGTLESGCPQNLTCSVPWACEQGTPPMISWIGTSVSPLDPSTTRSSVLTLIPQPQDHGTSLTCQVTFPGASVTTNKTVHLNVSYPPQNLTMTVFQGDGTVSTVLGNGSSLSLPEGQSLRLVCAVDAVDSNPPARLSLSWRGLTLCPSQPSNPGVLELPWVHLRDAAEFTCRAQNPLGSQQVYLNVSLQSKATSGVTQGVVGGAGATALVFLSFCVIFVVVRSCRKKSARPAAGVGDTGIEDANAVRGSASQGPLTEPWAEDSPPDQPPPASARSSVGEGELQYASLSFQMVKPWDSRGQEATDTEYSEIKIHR

Trypanosoma cruzi = assay: Trypanosoma cruzi phosphomannomutase and mannose-1-phosphate guanylyltransferase assay; assay type: functional; conditions: 10 µM
[5] = target: T2, Arginase-2, mitochondrial (Homo sapiens) (UniProt P78540); assay: in vitro enzyme assay to detect the production of urea directly proportional to the activity of Arginase II; assay type: functional; conditions: 33.3 µM; further: in the data most compounds retested in dose-response had high values
T2 sequence (whole entry): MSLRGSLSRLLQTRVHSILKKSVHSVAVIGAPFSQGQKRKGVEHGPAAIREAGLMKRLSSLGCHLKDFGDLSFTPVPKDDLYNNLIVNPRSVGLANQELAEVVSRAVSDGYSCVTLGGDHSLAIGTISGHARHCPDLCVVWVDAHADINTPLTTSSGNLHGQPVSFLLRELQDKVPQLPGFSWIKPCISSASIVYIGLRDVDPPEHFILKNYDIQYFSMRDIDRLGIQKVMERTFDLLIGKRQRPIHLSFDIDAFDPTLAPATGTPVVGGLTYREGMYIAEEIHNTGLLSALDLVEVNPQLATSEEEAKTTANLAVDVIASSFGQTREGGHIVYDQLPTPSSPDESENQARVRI

[6] = target: T3, Proteasome subunit beta (Trypanosoma cruzi) (UniProt O96673); assay: Trypanosoma cruzi proteasome chymotrypsin-like activity (TcProtChymo) assay.; further: in the data most compounds retested in dose-response had high values; assay type: functional; conditions: 9.37 µM
T3 sequence (whole entry): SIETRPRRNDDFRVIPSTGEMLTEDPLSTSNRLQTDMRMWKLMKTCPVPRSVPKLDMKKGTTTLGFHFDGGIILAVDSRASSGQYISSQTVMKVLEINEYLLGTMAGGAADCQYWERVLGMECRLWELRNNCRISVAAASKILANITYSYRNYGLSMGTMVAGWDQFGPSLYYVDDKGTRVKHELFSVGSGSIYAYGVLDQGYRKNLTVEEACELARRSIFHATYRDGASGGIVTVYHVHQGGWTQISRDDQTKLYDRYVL

Homo sapiens = species on record: Homo sapiens; assay: To identify inhibition of the IFN signalling (Jak-Stat) pathway via expression of an eGFP reporter gene under the control of an IFN-stimulated response element (ISRE) containing MxA promoter.; assay type: functional; conditions: 30 µM
[7] = target: T4, Tyrosyl-tRNA synthetase, putative (Trypanosoma cruzi (strain CL Brener)) (UniProt Q4DSP6); assay: Trypanosoma cruzi tyrosyl tRNA synthetase (TcYRS) _High Tyrosine SOP; assay type: functional; conditions: 30 µM; further: in the data most compounds retested in dose-response had high values
T4 sequence (whole entry): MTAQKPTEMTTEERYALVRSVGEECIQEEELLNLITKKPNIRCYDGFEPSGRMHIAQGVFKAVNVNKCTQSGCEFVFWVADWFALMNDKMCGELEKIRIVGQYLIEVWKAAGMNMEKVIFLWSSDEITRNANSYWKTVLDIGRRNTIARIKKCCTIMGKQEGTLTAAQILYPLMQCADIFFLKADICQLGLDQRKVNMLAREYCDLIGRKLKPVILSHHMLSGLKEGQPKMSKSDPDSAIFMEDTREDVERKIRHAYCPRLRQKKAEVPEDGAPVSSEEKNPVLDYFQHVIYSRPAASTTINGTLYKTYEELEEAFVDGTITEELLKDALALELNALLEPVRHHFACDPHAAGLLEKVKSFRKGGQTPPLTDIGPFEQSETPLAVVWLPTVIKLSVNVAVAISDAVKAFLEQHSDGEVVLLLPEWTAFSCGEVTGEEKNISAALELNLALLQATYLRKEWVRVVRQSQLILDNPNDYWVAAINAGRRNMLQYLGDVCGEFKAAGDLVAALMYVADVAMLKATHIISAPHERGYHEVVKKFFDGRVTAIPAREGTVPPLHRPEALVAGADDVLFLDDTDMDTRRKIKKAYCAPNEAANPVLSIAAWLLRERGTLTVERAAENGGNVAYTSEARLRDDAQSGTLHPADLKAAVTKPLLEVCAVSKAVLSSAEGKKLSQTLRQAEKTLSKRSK

[8] = target: T4, Tyrosyl-tRNA synthetase, putative (Trypanosoma cruzi (strain CL Brener)); assay: Trypanosoma cruzi tyrosyl tRNA synthetase (TcYRS) SOP; assay type: functional; conditions: 30 µM
[9] = target: Chromo domain-containing protein 1 (Saccharomyces cerevisiae (strain ATCC 204508 / S288c) (Baker's yeast)) (UniProt P32657); assay: ScCHD-1 Enzyme Inhibition Assay; assay type: functional; conditions: 30 µM; further: in the data most compounds retested in dose-response had high values
Sequence of Chromo domain-containing protein 1 (Saccharomyces cerevisiae (strain ATCC 204508 / S288c) (Baker's yeast)) (P32657 whole entry, the tested form may be a part): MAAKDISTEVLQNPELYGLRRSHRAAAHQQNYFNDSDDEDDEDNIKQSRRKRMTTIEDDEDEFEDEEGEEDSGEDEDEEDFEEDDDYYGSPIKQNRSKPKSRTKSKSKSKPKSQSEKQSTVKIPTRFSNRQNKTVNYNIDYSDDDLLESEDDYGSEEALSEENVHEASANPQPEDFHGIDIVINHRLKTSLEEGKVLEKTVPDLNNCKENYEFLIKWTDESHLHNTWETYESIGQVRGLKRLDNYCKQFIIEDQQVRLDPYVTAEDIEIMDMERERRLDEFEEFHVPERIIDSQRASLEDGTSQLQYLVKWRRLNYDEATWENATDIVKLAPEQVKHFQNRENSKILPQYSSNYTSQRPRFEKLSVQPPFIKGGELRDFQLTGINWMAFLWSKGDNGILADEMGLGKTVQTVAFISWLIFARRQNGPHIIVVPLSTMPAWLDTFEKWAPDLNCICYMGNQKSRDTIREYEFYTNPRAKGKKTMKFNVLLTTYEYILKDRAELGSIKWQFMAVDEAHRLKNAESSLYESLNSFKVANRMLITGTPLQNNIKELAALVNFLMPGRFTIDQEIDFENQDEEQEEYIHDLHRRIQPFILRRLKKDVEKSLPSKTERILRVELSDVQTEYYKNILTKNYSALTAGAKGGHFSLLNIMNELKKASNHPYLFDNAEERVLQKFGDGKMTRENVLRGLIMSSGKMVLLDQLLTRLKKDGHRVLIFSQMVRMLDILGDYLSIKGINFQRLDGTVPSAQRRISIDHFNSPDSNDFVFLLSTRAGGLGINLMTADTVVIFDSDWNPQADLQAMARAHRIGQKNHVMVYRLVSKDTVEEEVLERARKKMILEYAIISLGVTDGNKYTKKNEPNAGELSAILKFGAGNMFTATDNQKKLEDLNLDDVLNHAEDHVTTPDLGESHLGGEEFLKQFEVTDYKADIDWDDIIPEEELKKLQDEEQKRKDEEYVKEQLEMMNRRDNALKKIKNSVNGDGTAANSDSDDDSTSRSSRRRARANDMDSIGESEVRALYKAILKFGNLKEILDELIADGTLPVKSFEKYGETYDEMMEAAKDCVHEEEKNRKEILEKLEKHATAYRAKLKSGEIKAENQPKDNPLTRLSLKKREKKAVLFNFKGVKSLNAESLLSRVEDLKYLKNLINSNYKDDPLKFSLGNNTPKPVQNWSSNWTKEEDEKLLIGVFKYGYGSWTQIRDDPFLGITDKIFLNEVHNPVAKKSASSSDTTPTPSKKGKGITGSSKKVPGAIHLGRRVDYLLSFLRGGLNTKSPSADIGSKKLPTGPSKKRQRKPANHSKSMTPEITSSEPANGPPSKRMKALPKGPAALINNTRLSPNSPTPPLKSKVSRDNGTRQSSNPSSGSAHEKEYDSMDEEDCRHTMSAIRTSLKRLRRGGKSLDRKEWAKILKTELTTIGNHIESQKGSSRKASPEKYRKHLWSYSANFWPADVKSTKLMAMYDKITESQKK

Sequence of Protein translocase subunit SecA (Escherichia coli (strain K12)) (P10408 whole entry): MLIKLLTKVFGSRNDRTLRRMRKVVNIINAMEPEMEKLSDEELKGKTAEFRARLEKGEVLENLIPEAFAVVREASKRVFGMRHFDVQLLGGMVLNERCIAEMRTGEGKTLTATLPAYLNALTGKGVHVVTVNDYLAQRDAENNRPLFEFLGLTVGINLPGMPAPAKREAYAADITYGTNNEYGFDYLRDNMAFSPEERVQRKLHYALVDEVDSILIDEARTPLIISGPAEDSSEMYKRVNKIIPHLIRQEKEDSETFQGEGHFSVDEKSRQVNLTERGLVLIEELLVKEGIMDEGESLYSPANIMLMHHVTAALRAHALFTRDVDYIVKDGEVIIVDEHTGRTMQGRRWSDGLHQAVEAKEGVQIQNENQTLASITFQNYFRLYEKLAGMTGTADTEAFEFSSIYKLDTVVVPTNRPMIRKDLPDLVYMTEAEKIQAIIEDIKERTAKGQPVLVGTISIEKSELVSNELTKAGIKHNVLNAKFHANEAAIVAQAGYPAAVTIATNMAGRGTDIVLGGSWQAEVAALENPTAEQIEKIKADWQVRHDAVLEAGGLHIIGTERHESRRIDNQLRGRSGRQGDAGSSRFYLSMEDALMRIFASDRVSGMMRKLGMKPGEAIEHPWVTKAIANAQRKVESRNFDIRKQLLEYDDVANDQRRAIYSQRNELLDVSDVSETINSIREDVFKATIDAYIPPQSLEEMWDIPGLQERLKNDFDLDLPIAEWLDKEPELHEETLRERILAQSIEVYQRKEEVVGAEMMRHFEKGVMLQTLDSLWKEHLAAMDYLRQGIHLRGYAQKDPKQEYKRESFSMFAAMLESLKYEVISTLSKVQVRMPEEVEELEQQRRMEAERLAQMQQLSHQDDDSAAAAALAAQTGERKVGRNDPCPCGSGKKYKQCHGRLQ

SMILES | Percent Effect [1] [%] | Percent Effect [2] [%] | Percent Effect [3] [%] | Percent Effect [4] [%] | Percent Effect (Trypanosoma cruzi) [%] | Percent Effect [5] [%] | Percent Effect [6] [%] | Percent Effect (Homo sapiens) [%] | Percent Effect [7] [%] | Percent Effect [8] [%] | Percent Effect [9] [%]
Cc1cnc(CN(C)C2CCN(CC(=O)Nc3nncs3)C2)o1 (stereo unspecified) | -0.539 | 22.8 | -11 | -8.69 | -2.74 | 1.14 | 5 | 5.59 | 12.3 | 21.5 | -9.12
O=C(c1ccc[nH]1)N1CCC2(CC1)C(=O)Nc1ccccc12 | -3.56 | 16.2 | -2.52 | 18 | 6.35 | 4.22 | 10.7 | -3.84 | 5.38 | 23.5 | -5.84
CCc1nnc(CNCC2CCN(CC(O)c3ccccc3)CC2)o1 (stereo unspecified) | -4.81 | 19 | -3.87 | -2.88 | -2.15 | -7.1 | 11.5 | 14 | -2.08 | 12.7 | -30.3
COc1ccc(CC(=O)N2CCCCC2Cn2cccn2)cc1OC (stereo unspecified) | -5.85 | 7.89 | 1.89 | 0.458 | 0.682 | -11.8 | 6.81 | 5.15 | 0 | 10.4 | -1.27
Cc1cc(N2CCC3(CCC(=O)N(CC4CC4)C3)CC2)nc(N)n1 | -4.29 | 5.41 | -2.2 | 5.16 | -0.88 | -1.74 | 8.15 | 7.43 | 9.68 | 8.64 | -3.15
Cc1cnn(CC2CN(CCS(=O)(=O)c3ccccc3)CCO2)c1 (stereo unspecified) | -8.49 | 0 | 0.043 | -0.479 | -2.25 | -0.248 | 5.41 | 12.1 | 5.38 | 1.24 | -5.16
CCOC1CCN(C(=O)c2cnn(-c3ccccc3Cl)c2)CC1 | -4.12 | 8.11 | -9.38 | 9.51 | 0.283 | 0.802 | 2.34 | 4.91 | 6.4 | 16.1 | -0.798
CN(C)C(C(=O)N1CCCC1)c1ccccc1F (stereo unspecified) | -2.84 | 1.39 | 3.5 | -3.25 | -5.54 | 5.3 | 4.74 | -1.68 | 3.16 | 2.56 | -0.0422
CC(C)c1nnc(NC(=O)NCc2ccc(CO)c(F)c2)s1 | -5.17 | 11.4 | -2.17 | -0.945 | -1.95 | 3.66 | 11.8 | 26.1 | -5.21 | -2.53 | -11.2
COc1ccc(C(C)N2CCN(Cc3nccn3C)CC2)cc1Cl (stereo unspecified) | -3.06 | 2.6 | -0.681 | 9.44 | -1.87 | 0.712 | 11.3 | 9.04 | 2.91 | 0 | -0.322
COc1ccc(CNC(=O)NCC2CCOC2)c(C(F)(F)F)c1 (stereo unspecified) | -7.19 | 1.39 | -0.168 | 4.9 | -4.37 | -0.442 | 9.3 | 16.2 | 5.26 | 2.56 | -0.725
